# Measured values reported in PubChem BioAssay AID652040 (Broad Institute, 2013).
# Entries with a potency or affinity are not part of this list. Activity calls are given as the source filed them.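 The calls were made as follows: active = falling luciferase signal whose fitted half-maximal concentration is at most twice the top tested dose; inconclusive = flat inhibition between 30 and 70% or a poor curve fit; inactive = the rest.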
# Test: off-target signal loss in HeLa-CEM21 co-culture – HeLa F-luc CTL cells, cherry-picked, counter-screen for HIV-1 Env fusion inhibitor project, dose response (AID 652040);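 also: more negative values mean stronger loss of luciferase signal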
row,SMILES,outcome
1,CCc1nc2ccccc2c(C(=O)OCC(=O)Nc2cccc(S(=O)(=O)N3CCOCC3)c2)c1C,inactive
2,CC(=O)c1c(C)[nH]c(C(=O)OCC(=O)Nc2ccc(Cl)c(S(=O)(=O)N(C)C)c2)c1C,inactive
3,COC(=O)[C@H](Cc1ccccc1)NC(=O)Cn1cnc(C(=O)Nc2ccc(C)c(C)c2)n1,inactive
4,O=C(Nc1ccc(CN2CCOCC2)cc1)c1ccc(-c2cccc(Cl)c2)o1,inactive
5,Cc1ccccc1-n1c(=O)c2ccccc2n2cnnc12,inactive
6,CCn1ncc(C2=NOC(C(=O)Nc3ccc(C)cc3)C2)c1C (centres undefined),inactive
7,C=CC[n+]1c(-c2ccc(OC)c(OC)c2)csc1NNC(=O)Nc1ccccc1,inactive
8,COc1cc(-c2cc(OC)c(O)c(OC)c2)cc(OC)c1O,inactive
9,CC(NNC(=S)N1CCCCCC1)c1ccc2ccccc2n1 (centres undefined),inactive
10,COc1ccc(S(=O)(=O)NNC(=O)C2Cc3c(ccc4ccccc34)O2)cc1 (centres undefined),inactive
11,COc1ccc(C(=O)NCCc2ccc(Cl)cc2)cc1S(=O)(=O)N1CCCCC1C (centres undefined),inactive
12,CCc1nnc(NC(=O)[C@@H](NC(=O)c2cccc(S(=O)(=O)N(CC)CC)c2)C(C)C)s1,inactive
13,O=C(Nc1cccn(Cc2c(Cl)cccc2Cl)c1=O)c1ccc(Cl)cc1,inactive
14,O=C(Nc1ccc(Cl)cc1)C1CCCN(C2=NS(=O)(=O)c3ccccc32)C1 (centres undefined),inactive
15,Cc1ccc(NC(=O)c2ccc(OCC3CCCO3)cc2)cc1Cl (centres undefined),inactive
16,CC1CCC(C(C)C)C(OC(=O)Cn2c(-c3ccccc3)[n+](C)c3ccccc32)C1 (centres undefined),inactive
17,CCCn1c(Nc2nc3ccccc3n2C)nc2ccccc21,inactive
18,Nc1ccc(S(=O)(=O)c2ccc(N3CCOCC3)c(N)c2)cc1,inactive
19,O=C(Nc1nc(-c2ccc3c(c2)OCO3)cs1)c1ccncc1,inactive
20,COc1cc(-c2c(-c3cc(OC)c(OC)c(OC)c3)noc2C)ccc1F,inactive

row,SMILES,outcome
1,c1csc(-c2csc3ncnc(NCCCN4CCOCC4)c23)c1,inactive
2,CC(c1nc2ccccc2c(=O)[nH]1)N(C)CCOc1ccc(Cl)cc1 (centres undefined),inactive
3,COc1ccc(OCC(=O)Nc2ccccc2N2CCCCC2)cc1,inactive
4,O=C(c1ccccc1)N1CCN(c2ncnc3sc4c(c23)CCC4)CC1,inactive
5,Cc1ccc(-n2nnnc2SCn2nnc3ccccc3c2=O)c(C)c1,inactive
6,COc1ccc(C(O)c2nc3ccccc3n2C)cc1OC (centres undefined),inactive
7,Cc1cc(Cl)c(S(=O)(=O)N2CCSCC2)cc1OCC(=O)NC1CCCCC1,inactive
8,COc1ccc(C)cc1NC(=O)CCNS(=O)(=O)c1ccc2c(c1)CC(C)N2C(C)=O (centres undefined),inactive
9,COC(=O)[C@@]12CCCN1[C@H](c1ccc(-c3ccc(F)cc3)c(OC)c1)[C@H]1C(=O)N(C)C(=O)[C@H]12,inactive
10,CC(C)CN(C(=O)c1ccc(S(=O)(=O)N2CCCCC2)cc1)C1CCS(=O)(=O)C1 (centres undefined),inactive
11,O=S(=O)(NC1CC1)c1ccc(S(=O)(=O)N2CCCc3ccccc32)cc1,inactive
12,C=C(C)CN(CC)c1nc(N)c2c(N)nc3c(c2c1C#N)CC(=O)N3C12CC3CC(CC(C3)C1)C2,inactive
13,O=S(=O)(NCCc1csc(-c2cccnc2)n1)c1ccc(Cl)s1,inactive
14,CC(=O)c1c(C)[nH]c(C(=O)OCC(=O)Nc2c(C)cccc2C)c1C,inactive
15,Cc1sc2ncnc(N3CCN(S(=O)(=O)c4ccc(Br)cc4)CC3)c2c1C,inactive
16,Cc1ccc(NS(=O)(=O)c2cc(C(=O)N(C)C3CCN(C)CC3)ccc2Cl)cc1Cl,inactive
17,CCNc1ncnc2c1cnn2C1CCCO1 (centres undefined),inactive
18,Clc1ccc(-c2noc(CSc3nnc(-c4ccncc4)n3-c3ccccc3)n2)cc1,inactive
19,CCCCS(=O)(=O)N1CCN(C(=O)C(=O)c2cccc(C(F)(F)F)c2)CC1,inactive
